Inhibition data for 43 compounds are collected here from PubChem BioAssay AID1362 (SRMLSC, 2008).

This assay in a line: growth inhibition of WT strain, primary screen, mitochondrial fusion inhibitor project, WT and mutant strains, chemical genetic (AID 1362). Conditions: mitochondrial fusion phenotypic screen, at 10 µM.
Where [1] appears, read: WT strain, growth inhibition, stronger effect = higher value.

About 4,000 (2.1%) of roughly 190,000 compounds were called active. No stated cut-off is given here; in the data, active means inhibition above about 58%; inactive means the rest, inconclusive results apart; tested in S. cerevisiae. Many of the other results were omitted from the sample, so actives are more common in it than they were.

Broadly, the inhibition is the drop in the measured response relative to a control, in per cent. As for `C=CCC(CC=C)(C(N)=O)c1ccccc1`, the inhibition runs as follows: under setting [1], -18.5% (inactive); (mutant strain inhibition) 6.11%.

Turning to `Cc1ccc(S(=O)(=O)Cc2cc(-c3ccc(Cl)cc3)no2)cc1`, the inhibition is 17.1% (inactive) under setting [1] and 12.1% (mutant strain inhibition).

Consider `COc1cc(CNCCN(C)C)ccc1OCc1c(F)cccc1Cl`, for which the inhibition runs as follows: under setting [1], -7.23% (inactive); (mutant strain inhibition) 10.9%.

On to `Cc1csc(Nc2ccc(Cl)cc2)[n+]1-c1ccc(Cl)cc1`, for which the inhibition under setting [1] is 78.4% (active) and the inhibition (mutant strain inhibition) was 70%.

For `Cc1cc(C(F)F)n2nc(C(=O)Nc3ccc(S(=O)(=O)NC45CC6CC(CC(C6)C4)C5)cc3)nc2n1`, the inhibition was -1.63% (inactive) under setting [1] and -19.6% (mutant strain inhibition).

For the compound `CCOC(=O)c1[nH]ncc1CN1CCCC(C(=O)c2ccc(OC)cc2C)C1` (stereo unspecified), the inhibition by setting is: under setting [1], 3.7% (inactive); (mutant strain inhibition) 9.86%.

As to `COc1cc(Cl)c(C)cc1NC(=O)CSc1nnc(-c2ccco2)n1CC(C)C`, the inhibition reads like this: under setting [1], 63.4% (active); (mutant strain inhibition) 39.5%.

In the case of `Cc1ccsc1C(=O)N/N=C/c1ccc([N+](=O)[O-])cc1`, the inhibition reads like this: under setting [1], -11.5% (inactive); (mutant strain inhibition) -7.32%.

On to `O=c1c(-c2ccc3c(c2)OCCO3)c(C(F)(F)F)oc2cc(O)cc(O)c12`, for which the inhibition is, setting by setting: under setting [1], 70.7% (active); (mutant strain inhibition) 42.8%.

On to `Cc1n[nH]c(=O)n1-c1ccc(C(C)C)cc1`, for which the inhibition under setting [1] is -5.29% (inactive) and the inhibition (mutant strain inhibition) was -2.69%.

As for `O=C(Nc1nnc(SCc2ccc(Cl)cc2Cl)s1)C1COc2ccccc2O1` (stereo unspecified), the inhibition under setting [1] was 56.1% (inactive) and the inhibition (mutant strain inhibition) was found to be 17.9%.

Regarding `Cn1nnnc1-c1cc(Cl)cc(Cl)c1`, the inhibition is, setting by setting: under setting [1], 0.51% (inactive); (mutant strain inhibition) 21.3%.

`COc1cccc(/C=C/C(=O)Nc2ccc3c(c2)OCCO3)c1`: the inhibition was 19.1% (inactive) under setting [1] and 5.63% (mutant strain inhibition).

Take `CC1CCN(c2ccc([N+](=O)[O-])cc2C(N)=O)CC1`: the inhibition is 3.04% (inactive) under setting [1] and -16.1% (mutant strain inhibition).

For the compound `Cc1cccc(/C=N/NC(=O)CNc2cccc3ccccc23)n1`, the inhibition is, setting by setting: under setting [1], 18.4% (inactive); (mutant strain inhibition) 3.37%.

In the case of `CN(C)C(=O)c1nc2ccc(Cl)cn2c1CN1CCN(c2ncccn2)CC1`, the inhibition by setting is: under setting [1], -14.1% (inactive); (mutant strain inhibition) -9.73%.

On to `COc1ccc(Br)cc1CN(C)CC(=O)Nc1cc(Cl)cc(Cl)c1`, for which the inhibition by setting is: under setting [1], 64.1% (active); (mutant strain inhibition) -2.55%.

As to `Cc1cc(O)c(NC(=O)c2ccc(C)c([N+](=O)[O-])c2)cc1C`, the inhibition reads like this: under setting [1], -6.28% (inactive); (mutant strain inhibition) -4.47%.

With `Cc1nc(N2CCC(C)CC2)c2c(C)c(C(=O)Nc3cc(F)ccc3C)sc2n1`, the inhibition is 64% (active) under setting [1] and -25.2% (mutant strain inhibition).

Consider `O=c1cc(CSc2ccc(Cl)cc2)nc(N2CCOCC2)[nH]1`, for which the inhibition reads like this: under setting [1], 10.4% (inactive); (mutant strain inhibition) -7.43%.

As to `CCn1nc(C)cc1C(=O)N1CCCC(C(=O)c2cccc(OC)c2)C1` (stereo unspecified), the inhibition under setting [1] was -20.3% (inactive) and the inhibition (mutant strain inhibition) turned out to be 1.68%.

Consider `Oc1ccc(CNc2ccccc2O)cc1`, for which the inhibition reads like this: under setting [1], 62% (active); (mutant strain inhibition) 57.4%.

Turning to `COc1cccc(N2CCN(C(=O)Nc3ccc4c(c3)NC(=O)CO4)CC2)c1`, the inhibition under setting [1] is 43.7% (inactive) and the inhibition (mutant strain inhibition) turned out to be 41.7%.

As for `CCCNC(=O)Nc1ccccc1C(=O)Nc1ccc(OC)cc1`, the inhibition under setting [1] is -0.69% (inactive) and the inhibition (mutant strain inhibition) is -0.17%.

For the compound `CN(C)S(=O)(=O)N1CCN(c2ccc([N+](=O)[O-])cc2)CC1`, the inhibition under setting [1] was -1.29% (inactive) and the inhibition (mutant strain inhibition) came to -1.53%.

Consider `CCC1(C)Cc2c(sc3nnn(CC(=O)Nc4ccc(Cl)cc4)c(=O)c23)CO1` (stereo unspecified), for which the inhibition is, setting by setting: under setting [1], 6.37% (inactive); (mutant strain inhibition) 8.2%.

For `O=C(NCC1COc2ccccc2O1)C1(c2ccccc2)CCCC1` (stereo unspecified), the inhibition was 13.2% (inactive) under setting [1] and 3.88% (mutant strain inhibition).

Take `O=C(CN1CCN(c2ccc(Cl)cc2)CC1)NCc1cccs1`: the inhibition was 14.4% (inactive) under setting [1] and -1.49% (mutant strain inhibition).

Turning to `CCCS(=O)(=O)N1CCC(CCOc2ccccc2)(C(=O)OCC)CC1`, the inhibition is 5.25% (inactive) under setting [1] and -7.89% (mutant strain inhibition).

`COC(=O)C1=C(Nc2ccc(C)cc2)C=C(C)C(C(=O)OC)C1c1ccc(F)cc1` (stereo unspecified): the inhibition is, setting by setting: under setting [1], 72.8% (active); (mutant strain inhibition) -7.13%.

Regarding `Brc1ccc2nc(N3CCCC3)sc2c1`, the inhibition by setting is: under setting [1], 14.9% (inactive); (mutant strain inhibition) 19.6%.

Consider `COc1ccc(CN2CCNC(=O)C2CC(=O)N(C)Cc2ccccn2)cc1OC` (stereo unspecified), for which the inhibition under setting [1] was -6.3% (inactive) and the inhibition (mutant strain inhibition) is -4.12%.

On to `Cc1nc2ccccc2nc(C)c1=NOCc1ccc(Cl)cc1Cl`, for which the inhibition was 67.9% (active) under setting [1] and 2.92% (mutant strain inhibition).

For `C=CCn1c(N)c(S(=O)(=O)c2cccs2)c2nc3ccccc3nc21`, the inhibition under setting [1] was -1.23% (inactive) and the inhibition (mutant strain inhibition) was determined as 0.9%.

As to `Cc1cccc(NC(=O)c2nnn(-c3cccc(C(F)(F)F)c3)c2N)c1`, the inhibition runs as follows: under setting [1], -4.08% (inactive); (mutant strain inhibition) -7.16%.

`CCC(C)(C)n1nnnc1C(c1cccs1)N1CCN(Cc2ccccc2)CC1` (stereo unspecified): the inhibition was 10.3% (inactive) under setting [1] and 21.9% (mutant strain inhibition).

For the compound `COc1cc(C)c(Cl)cc1S(=O)(=O)n1ccnc1`, the inhibition reads like this: under setting [1], 3.86% (inactive); (mutant strain inhibition) -5.05%.

For the compound `COc1ccc(NC(=O)c2ccccc2CC[N+](=O)[O-])cc1`, the inhibition under setting [1] was 1.85% (inactive) and the inhibition (mutant strain inhibition) was 1.42%.

Turning to `O=C(CCCn1c(SCC(=O)c2ccc(F)cc2)nc2ccccc2c1=O)NCc1ccco1`, the inhibition is 7.88% (inactive) under setting [1] and 15.5% (mutant strain inhibition).

Take `C=CCNC(=O)COC(=O)CNC(=O)c1cc(Cl)cc([N+](=O)[O-])c1`: the inhibition is -6.93% (inactive) under setting [1] and 10.8% (mutant strain inhibition).

For `FC(F)(F)COc1nc(N2CCCCC2)nc(N2CCNCC2)n1`, the inhibition is 3.34% (inactive) under setting [1] and 2.8% (mutant strain inhibition).

Regarding `COc1ccc(CNC(=O)CN2CCC(n3nnc4cc(F)ccc43)CC2)cc1`, the inhibition was 3.98% (inactive) under setting [1] and -18.3% (mutant strain inhibition).

Consider `COc1nc(NC2CCCCC2)nc(N2CCCCCC2)n1`, for which the inhibition under setting [1] is 66.3% (active) and the inhibition (mutant strain inhibition) was determined as 28.3%.
